Results filed as inconclusive are left out. Activity calls are given as the source filed them. Calls follow the shape of the dose curve; as a rule, active = well fitted curve in the direction sought with a large enough effect; inconclusive = small, poorly fitted or top-dose-only effect, or another doubt; inactive = no such curve, though single readings can be large; an effect the other way counts as inactive or inconclusive.
Assays:
[1] = tested on: Zika virus NS2B-NS3 protease (linked construct); assay: Primary screen NINDS Rhodamine qHTS for Zika virus inhibitors (AID 1347160); also: nearly all actives have a fitted effect of over 55% in size; as to activity change, negative = inhibition: % is scaled to controls: 0 for no effect and ±100 for the full control effect
How it was run: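 Enzyme (25 nM, linked NS2B-NS3) was preincubated 15 min with compound in 10 mM Tris-HCl pH 8.0, 0.01% Tween 20. Rhodamine110 substrate (1.5 microM) was then added and fluorescence read at start and after 15 min.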

[2] = target: Calcium and integrin-binding protein 1 (Homo sapiens) (UniProt Q99828); assay: Primary qHTS for Identification of Calcium Integrin Binding Protein 1 (CIB1) Competitor (AID 1508620);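 also: GST tagged CIB1 binding a fluorescein labelled alphaIIb integrin peptide tracer; top concentration of the series differs between compounds; % is scaled to controls: 0 for no effect and ±100 for the full control effect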
Chain of Calcium and integrin-binding protein 1 (Homo sapiens) (Q99828 whole entry, looked up): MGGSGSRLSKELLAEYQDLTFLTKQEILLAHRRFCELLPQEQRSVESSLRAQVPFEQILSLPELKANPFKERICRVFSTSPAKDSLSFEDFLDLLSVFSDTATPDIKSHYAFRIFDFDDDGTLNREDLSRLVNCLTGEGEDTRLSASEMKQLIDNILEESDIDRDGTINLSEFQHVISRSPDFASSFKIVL
How it was run: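 CIB1-GST (1 uM final) and compound incubated 15 min at room temperature before adding FITC-alphaIIb peptide tracer (100 nM final). Competition for binding read by fluorescence polarization (ex 480, em 540) after another 15 min at room temperature.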

[3] = target: Phospholipid hydroperoxide glutathione peroxidase GPX4 (Homo sapiens) (UniProt P36969); assay: Primary qHTS Assay for Inhibitors of Recombinant Selenoprotein Glutathione Peroxidase 4 (GPX4) (AID 1845192); also: % is scaled to controls: 0 for no effect and ±100 for the full control effect; nearly all actives have a fitted effect of over 65% in size
Chain of Phospholipid hydroperoxide glutathione peroxidase GPX4 (Homo sapiens) (P36969 whole entry, looked up): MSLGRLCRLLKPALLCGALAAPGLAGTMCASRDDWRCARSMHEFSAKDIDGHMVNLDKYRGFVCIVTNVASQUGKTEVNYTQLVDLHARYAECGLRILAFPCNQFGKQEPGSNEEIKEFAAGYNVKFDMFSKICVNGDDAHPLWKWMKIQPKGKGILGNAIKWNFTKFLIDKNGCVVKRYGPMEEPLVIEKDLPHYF
How it was run: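 NADPH consumption followed by fluorescence at 340/450 nm, t=0 and after 15 min at room temperature. Reaction started with cumene hydroperoxide (0.5 mM final) after 30 min compound–GPX4 preincubation; final 200 nM GPX4, 100 nM GR, 1 mM GSH, 0.5 mM NADPH.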

[4] = target: Luciferin 4-monooxygenase (Photinus pyralis) (UniProt P08659); assay: Primary firefly luciferase (FLuc) qHTS assay for identification of artifact compounds. (AID 1845220); details: outcome: dose series up to 54.1 µM unless noted; also: nearly all actives have a fitted effect of over 60% in size;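 as to activity change, negative = inhibition: plate controls were DMSO vehicle for no effect and no enzyme for full effect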
How it was run: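 Compounds sat 15 min at room temperature with 10 uM luciferin and 10 uM ATP (pH 7.6 Tris acetate). Firefly luciferase (10 nM final) was then added, and luminescence was read 5 min later. Data normalized to no-enzyme and DMSO controls were Hill-fitted.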

[5] = Primary fluorescence-based thiol-reactive (MSTI) qHTS assay for identification of artifact compounds. (AID 1845221);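 also: thiol-reactive compounds lower the probe fluorescence signal; nearly all actives have a fitted effect of over 65% in size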
How it was run: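 MSTI probe at 4 uM final in 2% DMSO/PBS pH 7.4; compounds, 1 h at room temperature in dark. Fluorescence Ex/Em 525/598 nm, normalised to Acetyl-MSTI and MSTI, fitted to 4-parameter Hill.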

[6] = tested on: Nanoluciferase (engineered Oplophorus gracilirostris luciferase); assay: Primary Nanoluciferase (NLuc) qHTS assay for identification of artifact compounds. (AID 1845222);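 also: 0% = DMSO and -100% = no enzyme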
How it was run: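 Luminescence from secreted NLuc (filtered, 1:55-diluted S16 cell medium) read 5 min after Nano-Glo substrate; compounds preincubated 15 min, RT. Hill fits of inhibition normalized to DMSO and no-enzyme.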

[7] = Primary redox qHTS assay for identification of artifact compounds. (AID 1845223);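 also: 0% = DMSO and 100% = reference compound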
How it was run: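 Redox-cycling detection via DTT (250 uM final) oxidation coupled to Amplex Red (25 uM)/HRP (250 mU/mL) in HBSS. 15 min preincubation plus 30 min after DTT, room temperature. Ex/Em 525/598 nm; 4-parameter Hill fit against DMSO and 10 uM DA3003.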

CRL-7250 = normal cell line; assay: Cytotoxic Profiling of Annotated Libraries Using Quantitative High-Throughput Screening (AID 1296008); details: Five cell lines viability, CellTiter-Glo ATP luminescence, 48-72 h; max response: active compounds read low; also: nearly all actives have a fitted effect of over 60% in size; also: potency is read from the fitted curve at half-maximal effect; as to max response: % is scaled to controls: 0 for no effect and ±100 for the full control effect
How it was run: (§1)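 Cytotoxicity was measured as CellTiter-Glo ATP luminescence, read after 10 min at room temperature. Compound treatment of the cells lasted 48 or 72 hr at 37 degrees Celsius in a qHTS format.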

NIH3T3 = assay: as above; details: Five cell lines viability, CellTiter-Glo ATP luminescence, 48-72 h; max response: active compounds read low
How it was run: as §1

C33A = assay: Primary qHTS to identify gynecologic anti-cancer compounds using libraries of approved drugs and bioactive compounds (AID 1345084); details: Gynecologic cancer cell panel viability, ATPlite luminescence, 48 h; series mostly up to 57.5 µM; also: nearly all actives have a fitted effect of over 55% in size; also: potency is read from the fitted curve at half-maximal effect; as to activity change, negative = cytotoxicity: % is scaled to controls: 0 for no effect and ±100 for the full control effect
How it was run: (§2)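 Cells, 1,000 per well, plated 16 h, then exposed 48 h at 37 C to compounds. Viability by ATPlite luminescence after 15 min at room temperature.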

CAOV3 = assay: as above; details: Gynecologic cancer cell panel viability, ATPlite luminescence, 48 h; series mostly up to 57.5 µM
How it was run: as §2

CASKI = assay: as above; details: Gynecologic cancer cell panel viability, ATPlite luminescence, 48 h; series mostly up to 57.5 µM
How it was run: as §2

Es-2 = assay: as above; details: Gynecologic cancer cell panel viability, ATPlite luminescence, 48 h; series mostly up to 57.5 µM
How it was run: as §2

Hek293T = assay: as above; details: Gynecologic cancer cell panel viability, ATPlite luminescence, 48 h, control line for the selectivity index; series mostly up to 57.5 µM
How it was run: as §2

JEG-3 = assay: as above; details: Gynecologic cancer cell panel viability, ATPlite luminescence, 48 h; series mostly up to 57.5 µM
How it was run: as §2

OV90 = assay: as above; details: Gynecologic cancer cell panel viability, ATPlite luminescence, 48 h; series mostly up to 57.5 µM
How it was run: as §2

PA-1 = assay: as above; details: Gynecologic cancer cell panel viability, ATPlite luminescence, 48 h; series mostly up to 57.5 µM
How it was run: as §2

Tov-21-G = assay: as above; details: Gynecologic cancer cell panel viability, ATPlite luminescence, 48 h; series mostly up to 57.5 µM
How it was run: as §2

Tov112D = assay: as above; details: Gynecologic cancer cell panel viability, ATPlite luminescence, 48 h; series mostly up to 57.5 µM
How it was run: as §2

[8] = target: Glutathione peroxidase 1 (Homo sapiens) (UniProt P07203); assay: Primary qHTS Assay for Inhibitors of Recombinant Selenoprotein Glutathione Peroxidase 1 (GPX1) (AID 1845191); also: % is scaled to controls: 0 for no effect and ±100 for the full control effect; nearly all actives have a fitted effect of over 65% in size
Chain of Glutathione peroxidase 1 (Homo sapiens) (P07203 whole entry, looked up): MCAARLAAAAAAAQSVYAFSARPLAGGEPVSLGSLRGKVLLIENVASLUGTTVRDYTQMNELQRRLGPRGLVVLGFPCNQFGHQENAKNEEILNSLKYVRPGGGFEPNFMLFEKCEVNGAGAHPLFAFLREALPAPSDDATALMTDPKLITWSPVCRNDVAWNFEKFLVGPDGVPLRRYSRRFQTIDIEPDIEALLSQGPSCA
How it was run: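 NADPH consumption tracked by fluorescence at 340/450 nm between t=0 and t=15 min, room temperature. Final mix: 10 nM GPX1, 100 nM glutathione reductase, 1 mM GSH, 0.5 mM NADPH, 0.5 mM cumene hydroperoxide, 0.01% BSA; 30 min compound–enzyme preincubation.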

C[C@@H]1CCC2[C@@H](C)C(=O)OC3O[C@@]4(C)CCC1[C@]32OO4 (stereo not given in full)
inactive: Potency [1] | Potency [2] | Potency [3] | outcome [4] | Potency [5] | Potency [6] | Potency [7] | max response (CRL-7250) -1.83% | max response (NIH3T3) -13.5% | Potency (C33A) | Potency (CAOV3) | Potency (CASKI) | Potency (Es-2) | Potency (Hek293T) | Potency (JEG-3) | Potency (OV90) | Potency (PA-1) | Potency (Tov-21-G) | Potency (Tov112D)

CO/C1=C\C(C)=C\[C@@H](C)[C@@H](O)[C@@H](C)C/C(C)=C/C=C/[C@H](OC)[C@@H]([C@@H](C)[C@@H](O)[C@H](C)[C@@]2(O)C[C@@H](O)[C@H](C)[C@@H](C(C)C)O2)OC1=O
active: Potency (CRL-7250) 86.2 nM | Potency (C33A) 141 nM | Potency (CAOV3) 126 nM | Potency (Es-2) 79.4 nM | Potency (Hek293T) 100 nM | Potency (OV90) 89.1 nM | Potency (PA-1) 89.1 nM | Potency (Tov112D) 100 nM
inactive: Potency [1] | Potency [3] | outcome [4] | Potency [5] | Potency [6] | Potency [7] | Potency (CASKI) | Potency (JEG-3)

CO[C@@H]1[C@@H](O)[C@@H](O[C@H]2CC[C@]3(C=O)C4CC[C@]5(C)[C@@H](C6=CC(=O)OC6)CC[C@]5(O)[C@@H]4CC[C@H]3C2)O[C@@H](C)[C@H]1O[C@@H]1O[C@H](CO[C@@H]2O[C@H](CO)[C@@H](O)[C@H](O)[C@H]2O)[C@@H](O)[C@H](O)[C@H]1O (stereo not given in full)
active: Potency (CRL-7250) 2190 nM | Potency (C33A) 3550 nM | Potency (Es-2) 2000 nM | Potency (Tov-21-G) 3550 nM | Potency (Tov112D) 2510 nM
inactive: Potency [1] | Potency [2] | Potency [8] | Potency [3] | activity change, negative = inhibition [4] -6.08% [at 11.6 µM] | activity change, negative = thiol reactive [5] 52.3% [at 11.5 µM] | activity, negative = inhibition [6] 1.53% [at 11.6 µM] | redox activity (% of DA3003) [7] 5.87% [at 11.5 µM] | outcome (NIH3T3) | activity change, negative = cytotoxicity (CAOV3) -17.5% [at 11.6 µM] | activity change, negative = cytotoxicity (CASKI) 13.6% [at 11.6 µM] | activity change, negative = cytotoxicity (JEG-3) -2.75% [at 11.6 µM] | activity change, negative = cytotoxicity (OV90) 8.02% [at 11.6 µM]

CCOC(=O)Nc1ccc(NCc2c(C)cc(C)cc2C)cc1N
inactive: Potency [1] | Potency [2] | Potency [8] | Potency [3] | outcome [4] | Potency [6] | Potency [7] | outcome (CRL-7250) | max response (NIH3T3) 0.149% | Potency (C33A) | Potency (CASKI) | Potency (Es-2) | Potency (Hek293T) | Potency (JEG-3) | Potency (OV90) | Potency (PA-1) | Potency (Tov-21-G) | Potency (Tov112D)

NC(=O)[C@@H](CC1CC1)[C@@H](CCC(F)(F)F)C(=O)N[C@H]1N=C(c2ccccc2)c2cccc(F)c2NC1=O
inactive: Potency [1] | Potency [2] | Potency [8] | Potency [3] | outcome [4] | Potency [5] | Potency [6] | Potency [7] | max response (NIH3T3) -16.9% | Potency (C33A) | Potency (CAOV3) | Potency (CASKI) | Potency (Es-2) | Potency (Hek293T) | Potency (JEG-3) | Potency (OV90) | Potency (PA-1) | Potency (Tov-21-G) | Potency (Tov112D)

— PubChem BioAssay (NCATS)
